# Screens from PubChem BioAssay.
# This is a sample that favours compounds with a hit; in the whole collection about 2.4% have one here.
# D2 PAM-1 = D2 dopamine receptor (human) potentiation. potentiation, % at 10 µM. P14416. HEK293 T-REx D2, calcium flux, EC20 dopamine potentiation. actives 0.34% (n = 340,000). AID 485347;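 active means potentiation over 3 SD above the plate norm, cut at about 30% in these data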; further: 0% is about no effect
#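 Potentiation of an EC20 dopamine calcium response measured kinetically over 180 s, after a preceding 180 s compound-only read flagging agonists. Cells: inducible Hek293 Trex D2 line, 4000/well, cultured overnight at 30 C before dye loading.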
# D2 ag-1 = human D2 receptor agonism in beta-arrestin assay | DiscoveRx PathHunter D2 beta-arrestin, luminescence, 90 min; 100% = 57 uM dopamine signal | activation, % (test concentration not listed) | actives 0.084% (n = 360,000) | AID 624465; in the data active means activation above about 40%; inconclusive means between about 15% and that limit
#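 Agonist mode: compounds alone added to overnight-plated D2 PathHunter cells for 90 min at 37 C, with 57 uM final dopamine (EC100) defining full response. Beta-arrestin recruitment detected by chemiluminescent reagent, read after 1 h at ambient temperature.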
# D2 antagonist = antagonizes the human D2 dopamine receptor | actives 2% (n = 340,000) | inhibition, % at 10 µM | AID 485344 | HEK293 TREx D2 cells, calcium flux, dopamine EC80 | P14416; in the data active means inhibition above about 30%; inactive means below that, where a call was filed; further: 0% is about no effect
#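 Calcium mobilization kinetics were recorded at 1 s intervals in tetracycline-induced HEK293 T-REx D2 cells, first for 180 s after compound addition and then 180 s after EC80 dopamine.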
# D2 ag-2 = agonists of human D2 dopamine receptor. AID 485358. actives 0.53% (n = 340,000). HEK293 T-REx D2 cells, calcium flux agonist mode. P14416. activation, % at 2 µM;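 active means activation over 3 SD above normal in the single-dose calcium agonist read, cut at about 30% in these data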; further: 0% is about no effect
#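 In this primary screen, compounds producing a positive calcium signal within 180 s of addition to tetracycline-induced, force-coupled HEK293 Trex D2 cells are flagged; cells are dye-loaded with a no-wash calcium kit beforehand.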
# D2 PAM-2 = potentiates the human D2 dopamine receptor allosterically. P14416. DiscoveRx D2 beta-arrestin cells, luminescence, 90 min; 100% = 57 uM dopamine signal. potentiation, % (no concentration beside the values). actives 0.23% (n = 360,000). AID 624464; in the data active means potentiation above about 50%; inconclusive means mostly about 30% to 49%
#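 D2 cells co-treated with compound plus 50 nM dopamine (EC20) for 90 min at 37 deg C to detect potentiation. Beta-arrestin recruitment was read as enzyme-fragment luminescence after 1 h at ambient temperature. Full response was set by 57 uM dopamine.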
# D3 ag = activates human D3 dopamine receptor beta-arrestin recruitment | shares compounds with D2 ag-2 | DiscoveRx D3 beta-arrestin cells, luminescence, 90 min | Potency, µM (top dose mostly 76.9 µM), inactives show top-dose activation, hits mostly activators | actives 4% (n = 2,300);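 further: potency means the concentration at half of the fitted maximal effect; 100% = dopamine control response; nearly all actives have a fitted effect of over 70% in size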
# Target sequence (P35462 whole entry, looked up): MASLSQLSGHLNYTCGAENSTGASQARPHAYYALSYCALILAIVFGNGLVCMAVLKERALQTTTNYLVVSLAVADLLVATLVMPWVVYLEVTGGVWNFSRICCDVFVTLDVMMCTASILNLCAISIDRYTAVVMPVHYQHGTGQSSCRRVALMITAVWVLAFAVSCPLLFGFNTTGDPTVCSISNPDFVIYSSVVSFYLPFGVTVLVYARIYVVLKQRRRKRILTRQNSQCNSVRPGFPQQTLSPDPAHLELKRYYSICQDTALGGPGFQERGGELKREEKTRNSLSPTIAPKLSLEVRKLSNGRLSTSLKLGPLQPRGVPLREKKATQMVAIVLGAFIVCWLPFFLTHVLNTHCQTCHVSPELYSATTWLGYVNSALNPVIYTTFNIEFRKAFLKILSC
# D2 ag-3 = counter-screen for D3 agonists: human D2 dopamine receptor agonism; actives 5.9% (n = 2,300); Potency, µM (highest dose often 76.9 µM), inactives show top-dose activation, usual class: activators; shares compounds with D2 ag-2; AID 720507; DiscoveRx PathHunter D2 beta-arrestin, luminescence, 90 min; response scale: percent relative to full dopamine signal; further: potency means the concentration at half of the fitted maximal effect; % of control where 0% means no effect; nearly all actives have a fitted effect of over 70% in size
# * hit, by the source's call; ? = inconclusive; / = not tested or not shown; ! = not active in a repeat. Unless noted, the call rests on the fitted dose curve; in most records, active means well fitted activation curve with a large enough effect; inconclusive means small, poorly fitted or top-dose-only effect; inactive means flat fitted curve, though single readings scatter.
SMILES,D2 PAM-1,D2 ag-1,D2 antagonist,D2 ag-2,D2 PAM-2,D3 ag,D2 ag-3
CCOc1ccccc1CNC(=O)c1ccc2c(c1)nc1n2CCCCC1,6.7,/,/,/,/,/,/
CC1=C(C(=O)Nc2ccc(C)c(C)c2)C2(CCCCCC2)OC1=O,7.9,/,/,-2.3,/,/,/
Cc1[nH]n(-c2ccc(F)cc2)c(=O)c1/C=N/c1sc2c(c1C#N)CCCC2,-13.1,4.8,10.7,53.1*,-12.7,?,14.9%
Cn1c(=O)c2[nH]c(N3CCN(c4ccccn4)CC3)nc2n(C)c1=O,4.4,/,6.7,3.1,/,-2.3%,2.5%
COc1ccccc1NC(=O)CN1CCN(c2ccccc2)CC1,-29.1,5.1,39.1*,49.2*,-6.3,-3.0%,8.8%
O=C(Nc1ccc(F)c(Cl)c1)N1CCN(C(=O)c2nsc3ccccc23)CC1,-1.5,/,/,0.2,/,/,/
Clc1cccc(CN2CCN(c3ncccn3)CC2)c1Cl,-33.7,?,60.7*,69.1*,23.8,22.9%,50.1µM*
Nc1nc(CN2CCN(c3ccccn3)CC2)nc(Nc2ccc(F)cc2)n1,-24.4,?,73.2*,73.7*,16.8,-8.2%,?
O=C(COC(=O)c1ccccc1)c1ccc(S(=O)(=O)N2CCCCC2)cc1,9.9,-6.3,-3.0,0.0,1.4,/,/
CC(CCN1CCN(c2ccccn2)CC1)c1ccccc1 (configuration not stated),-19.3,?,62.7*,73.7*,4.4,?,?
O=C(c1cc2nc(-c3cccs3)cc(C(F)(F)Cl)n2n1)N1CCCc2ccccc21,13.0,-4.6,19.0,0.5,-6.0,/,/
Cc1ccc(C(=O)N2CCN(Cc3ccc4c(c3)OCO4)CC2)o1,/,3.1,/,/,-34.7,11.2%,5.7%
CCOc1ccc(/C=N/NC(=O)c2ccc(O)cc2)cc1CN1CC2CC(C1)c1cccc(=O)n1C2 (configuration not stated),-3.7,4.0,/,/,-2.2,-7.8%,-2.0%
CC(C(=O)Nc1cccc(S(=O)(=O)N2CCOCC2)c1)N1CCN(C/C=C/c2ccccc2)CC1 (configuration not stated),-23.5,-1.8,79.9*,51.3*,-11.7,?,21.7%
CCN(CC)CC(C)CNC(=O)CN1C(=O)CSc2ccc(S(=O)(=O)N3CCOCC3)cc21 (configuration not stated),-11.2,0.5,-7.8,54.3*!,-2.3,-3.1%,5.0%
CC(=O)NC1CC2CCCC(C1)N2CC(=O)NCc1ccc(F)cc1 (configuration not stated),-8.1,-1.4,21.7,0.0,3.5,/,/
COc1cc(Cl)c(C)cc1NC(=O)c1ccccc1NC(=O)CN1CCN(c2ccccn2)CC1,/,0.2,/,/,7.2,/,/
CCN(CC)CCOC(=O)c1ccc(NC(=O)c2cc3cccc(OC)c3oc2=O)cc1,-1.0,/,/,0.0,/,/,/
O=C(O)c1cccc(-n2c(/C=C/c3ccc([N+](=O)[O-])cc3)nc3ccccc3c2=O)c1,4.0,-2.0,13.4,0.3,-0.4,8.6%,6.5%
CCc1nn(CC(=O)N2CCN(c3cccc(C)c3)C(C)C2)c(=O)c2cc3sccc3n12 (configuration not stated),7.6,/,/,-0.6,/,/,/
O=C(NCc1ccccn1)c1nn(-c2ccccc2Cl)nc1CO,-2.4,/,/,-0.1,/,/,/
CC(=O)c1cccc(OCC(O)CN2CCN(C(=O)c3ccco3)CC2)c1 (configuration not stated),/,?,/,/,1.6,18.1%,?
COc1cc(C#Cc2c(-c3cncn3C)n(C)c3ccc(-c4cnc(OC)nc4)cc23)cc(OC)c1,9.0,2.9,6.9,-0.9,-19.5,-2.6%,-2.8%
COc1ccc(CCNC2CCC(c3ccccc3)CC2)cc1 (configuration not stated),-14.6,12.0,77.7*,35.7*,-6.2,-4.6%,19.9%
COc1ccc2ccccc2c1CN1CCN(C(=O)c2ccco2)CC1,-26.9,58.1*,88.5*,69.0*,25.6,?,25.1µM*
SMILES,D2 PAM-1,D2 ag-1,D2 antagonist,D2 ag-2,D2 PAM-2,D3 ag,D2 ag-3
CCCn1c(N)c(C(c2ccc(C(=O)OC)cc2)N2CCN(c3ccccc3)CC2)c(=O)[nH]c1=O (configuration not stated),-7.6,-0.8,16.0,47.5*,-4.7,5.3%,11.3%
CSc1nc2c(c(=O)n1C)SC(C)C2 (configuration not stated),1.1,-2.0,20.5,0.6,-3.5,/,/
COC(=O)c1[nH]c2ccccc2c1NC(=O)CN1CCN(C(=O)c2ccco2)CC1,-19.4,?,20.6,58.1*,9.4,?,19.5%
Cc1ccc(/C=N/c2sc3c(c2C#N)CCCCC3)o1,/,14.0,/,/,-3.3,?,28.7%
CCC1CCc2c(sc(NC(=O)C3CC=CCC3C(=O)O)c2C#N)C1 (configuration not stated),-19.2,?,29.0,62.5*,8.2,15.8µM*,?
CCOc1ccccc1NC(=O)CSc1nc2ccccc2nc1Cc1ccc(C)cc1,-8.2,/,/,-1.5,/,/,/
CCOC(=O)N1CCN(C(=O)c2ccc(NS(=O)(=O)c3ccc(F)cc3)cc2)CC1,-3.7,2.0,28.8,-1.2,?,/,/
O=C(NCC(c1ccco1)N1CCN(c2ccccc2)CC1)c1ccco1 (configuration not stated),-7.8,12.7,40.3*,12.0,10.1,?,?
O=[N+]([O-])c1nn(-c2ccc3c(c2)OCCO3)n(O)c1=NCc1ccc(F)cc1Cl,2.1,2.5,6.5,0.1,6.7,/,/
COc1ccc(NC(=O)Cn2c(=O)n(C(C)C)c(=O)c3oc4ccccc4c32)cc1Cl,2.4,/,/,0.5,/,/,/
Cc1c(C(=O)N(Cc2cccc(F)c2)C2CCS(=O)(=O)C2)oc2cc(Br)ccc12 (configuration not stated),-1.6,/,/,4.0,/,/,/
CC1CC(C)CN(CCOc2cccc(Cl)c2Cl)C1 (configuration not stated),-26.5,41.4*,86.4*,87.9*,16.0,?,?
Cc1ccc(NC(=O)Cn2nnc(C(=O)NCc3ccco3)c2N)cc1,1.3,-1.8,-12.9,0.1,-11.6,/,/
CN(Cc1ccc(Cl)cc1)C(=O)c1ccccc1SCC(=O)N1CCCC1,-1.0,-9.9,/,/,-26.0,-1.8%,-2.0%
Cc1ccccc1NC(=O)NCCCN1CCN(c2ccccc2)CC1,-22.5,?,79.2*,77.4*,-21.1,?,?
OCC1(Cc2ccc(Cl)cc2)CCN(CCCc2ccccc2)CC1,-10.5,40.6*,69.1*,77.6*,-0.1,-4.6%,?
